Drawing on PubChem BioAssay (NCATS), this text covers Potency, outcome and activity change, negative = inhibition for 15 compounds.

A number with no mark means an inactive call. Inconclusive results are not listed. The source made the active and inactive calls. Calls follow the shape of the dose curve; as a rule, active = well fitted curve in the direction sought with a large enough effect; inconclusive = small, poorly fitted or top-dose-only effect, or another doubt; inactive = no such curve, though single readings can be large; an effect the other way counts as inactive or inconclusive.

A short description of experiment [1]: qHTS to identify inhibitors of the type 1 interferon - major histocompatibility complex class I in skeletal muscle: primary screen against the NCATS Pharmaceutical Collection (AID 1347407).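 Also: luminescence of HiBiT knocked into endogenous HLA-B as interferon-induced MHC class I level.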 Also: potency is read from the fitted curve at half-maximal effect. As to activity change, negative = inhibition: % is scaled to controls: 0 for no effect and ±100 for the full control effect. Conditions: human skeletal muscle cells, IFN-b-induced MHC-I HiBiT luminescence, 24 h; series mostly up to 45.9 µM. The gist of the method: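 Compounds […] were added to CRISPR-engineered HLA-B-HiBiT C25cl48 human myoblasts with 4.0 ng/ml IFN-beta. After 24 hrs at 37 C, cells were lysed and HiBiT luminescence measured.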

Experiment [2] addresses Protein phosphatase 1D (Homo sapiens) (UniProt O15297). Nature of the experiment: RapidFire Mass Spectrometry qHTS Assay for Modulators of WT P53-Induced Phosphatase 1 (WIP1) (AID 1347424).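 Also: plate controls were DMSO wells for no effect and GSK830371 inhibitor control at 10 µM for full effect.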 Conditions: WIP1 dephosphorylation of phosphopeptide, RapidFire MS; series mostly up to 63 µM. The gist of the method:
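RapidFire MS readout of dephosphorylated VEPPL-S-QETFS product, with 1 uM isotope-labelled peptide standard. Reaction: 10 nM WIP1, 2 uM phosphopeptide substrate, 5 min, room temperature, after 1 h compound preincubation; stopped with 0.5% formic acid.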

Experiment [3] shares this target. Nature of the experiment: Rhodamine-PBP qHTS Assay for Modulators of WT P53-Induced Phosphatase 1 (WIP1) (AID 1347425). Also: % of control where 0% means no effect. Particulars: recombinant WIP1, Rhodamine-PBP phosphate fluorescence, real-time; series mostly up to 57.5 µM. The gist of the method: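 5 nM WIP1 + 10 uM Rh-PBP, 50 mM Tris pH 7.5, 30 mM MgCl2, 1 mM TCEP, 0.1 mM EGTA, BSA; cpds pinned, 1 hr RT; + 10 uM phosphopeptide; fluorescence 1-min reads x 11 min; delta = f1 - f0.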

The nature of experiment [4]: qHTS to identify inhibitors of the type 1 interferon - major histocompatibility complex class I in skeletal muscle: primary screen against the NCATS Mechanism Interrogation Plate v5.0 (MIPE) Libary (AID 1347411).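 Also: plate controls were vehicle for no effect and reference inhibitor for full effect; nearly all actives have a fitted effect of over 65% in size.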 Conditions: iHSKM cells + IFN-b, HiBiT-tagged MHC-I luminescence, 24 h; series mostly up to 45.8 µM. A digest of the protocol:
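Luminescence from CRISPR HiBit-tagged endogenous HLA-B in human myoblasts reported MHC class I level after 24 h of IFN-beta (4 ng/ml) plus compound. Compounds ran as 11-point 1:3 series, top 46 uM final.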

Experiment [5] can be described thus: qHTS to identify inhibitors of the type 1 interferon - major histocompatibility complex class I in skeletal muscle: primary screen against the NCATS LOPAC collection (AID 1347405).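 Also: lytic HiBiT luminescence reporting HLA-B protein level.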 Also: potency is read from the fitted curve at half-maximal effect. As to activity change, negative = inhibition: % is scaled to controls: 0 for no effect and ±100 for the full control effect. Particulars: iHSKM muscle cells, IFN-b-induced MHC-I HiBiT luminescence, 24 h; series mostly up to 45.9 µM. A digest of the protocol:
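After 24 h at 37 C with compounds (7-point, 1:4.3 dilutions, 46 uM top final) plus 4 ng/ml IFN-beta, luminescence from lytic HiBiT detection was measured. HLA-B*08:01 in C25cl48 myoblasts carried an endogenous C-terminal HiBiT tag; medium lacked dexamethasone.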

The nature of experiment [6]: qHTS for inhibitors of adenylyl cyclases using a fission yeast platform: a pilot screen against the NCATS LOPAC library (AID 1347410).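 Also: plate controls were DMSO vehicle for no effect and DPI positive control for full effect.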 Particulars: S. pombe CHP2027, fbp1-GFP fluorescence, 18 h, yeast expressing mammalian AC9 and human GNAS; series mostly up to 57.5 µM. A digest of the protocol: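 GFP from fbp1-GFP reporter, read by Acumen laser cytometry, indicates AC inhibition in fission yeast expressing AC9, GNAS and PDE4D2. Cells grown 18 h in the dark at 30C with compounds, final up to 57 uM.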

Experiment [7] in a line: Vero cells viability qHTS for Zika virus inhibitors (AID 1347167). Also: % is scaled to controls: 0 for no effect and ±100 for the full control effect. Conditions: cytotoxicity counter-screen (Zika); series mostly up to 45.9 µM. A digest of the protocol: (§1)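 qHTS titration; 24-48 h compound exposure, 37 degrees C/5% CO2; DMEM, 4% FBS; CellTiter Glo ATP luminescence.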
A short description of experiment [8]: HepG2 cells viability qHTS for Zika virus inhibitors (AID 1347168). Also: % is scaled to controls: 0 for no effect and ±100 for the full control effect. Particulars: Zika counter-screen; series mostly up to 45.9 µM. The gist of the method:
as §1

Experiment [9] can be described thus: Tertiary RLuc qRT-PCR qHTS assay for Zika virus inhibitors (AID 1347169). Also: top concentration of the series differs between compounds; % is scaled to controls: 0 for no effect and ±100 for the full control effect; nearly all actives have a fitted effect of over 55% in size. Particulars: infected Vero cells, reporter luminescence, 48-72 h; series mostly up to 45.9 µM. The gist of the method:
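Orthogonal cell-based readout: luminescence measured 1-1.5 hrs after adding live-cell Renilla substrate to Vero cells that had been infected with ZIKV-RLuc (MOI 1-2) post-compound, incubated 48-72 hrs at 37 degrees C.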

Chain of Protein phosphatase 1D (Homo sapiens) (O15297 whole entry, looked up): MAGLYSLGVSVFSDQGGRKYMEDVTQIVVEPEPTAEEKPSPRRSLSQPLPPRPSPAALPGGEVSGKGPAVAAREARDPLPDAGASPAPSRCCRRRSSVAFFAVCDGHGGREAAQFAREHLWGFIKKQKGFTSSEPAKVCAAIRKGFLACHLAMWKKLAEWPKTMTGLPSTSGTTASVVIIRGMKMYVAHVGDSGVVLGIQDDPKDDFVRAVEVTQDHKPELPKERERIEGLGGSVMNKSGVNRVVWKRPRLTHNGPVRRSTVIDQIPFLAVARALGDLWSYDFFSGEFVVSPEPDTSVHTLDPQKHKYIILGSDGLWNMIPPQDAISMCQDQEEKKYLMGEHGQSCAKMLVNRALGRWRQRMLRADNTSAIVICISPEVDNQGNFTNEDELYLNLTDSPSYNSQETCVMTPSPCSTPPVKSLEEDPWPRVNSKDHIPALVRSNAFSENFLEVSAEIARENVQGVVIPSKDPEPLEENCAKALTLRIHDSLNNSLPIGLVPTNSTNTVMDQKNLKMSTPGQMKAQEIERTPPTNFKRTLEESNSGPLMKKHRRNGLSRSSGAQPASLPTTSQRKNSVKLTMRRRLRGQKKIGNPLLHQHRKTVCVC

As for `CCN(CC)CCNC(C(=O)OCCC(C)C)c1ccccc1` (stereo unspecified), the Potency result in experiment [1] is “inactive”. Also, the compound was called inactive in experiment [2] and in experiment [3].

As to `OC[C@H]1O[C@@H](O[C@@H]2[C@@H](CO)O[C@](O)(CO)[C@H]2O)[C@H](O)[C@@H](O)[C@H]1O`, the Potency result in experiment [1] and in [4] was “inactive” throughout. The compound was classed as inactive in experiment [2] and in experiment [3].

Turning to `CCN(CC)CCNC(=O)c1c(C)[nH]c(/C=C2\C(=O)Nc3ccc(F)cc32)c1C`, the Potency in experiment [5] was 10 µM (active); in [1] it was 10.5 µM (active). The call in experiment [6] and in experiment [2] was inactive.

As to `N[C@@H](CSSC[C@H](N)C(=O)O)C(=O)O`, the activity change, negative = inhibition was 0.957% [at 0.727 µM] in experiment [1], -0.373% [at 0.505 µM] in experiment [2] and 14.5% [at 0.575 µM] in experiment [3].

On to `CC(C)(C)NCC(O)COc1ccc(NC(=O)NC2CCCCC2)cc1` (stereo unspecified), for which, in experiment [1], the Potency entry was “inactive”. Further, the result in experiment [2] and in experiment [3] was inactive.

Turning to `NCC(=O)CCC(=O)O`, in [1], the Potency result was “inactive”. Further, the result in experiment [2] and in experiment [3] was inactive.

In the case of `COC(=O)[C@H]1[C@H]2C[C@@H]3c4[nH]c5cc(OC)ccc5c4CCN3C[C@H]2C[C@@H](OC(=O)COc2ccc(OC)cc2)[C@@H]1OC`, the Potency entry in experiment [1] is “inactive”. Besides, the compound was called inactive in experiment [2] and in experiment [3].

For `[O-][n+]1cccc(CO)c1`, the Potency entry in [1] is “inactive”. Moreover, the outcome in [2] and in experiment [3] was inactive.

`CO/N=C(\C(=O)N[C@@H]1C(=O)N2C(C(=O)O)=C(CSc3nc(=O)c(O)nn3C)CS[C@H]12)c1csc(N)n1`: the Potency entry in experiment [1] was “inactive”. In experiment [3], the result was inactive.

In the case of `O=C(O)c1ccccc1O`, the Potency entry in [1] was “inactive”. Moreover, the compound was classed as inactive in experiment [2] and in [3].

On to `N[C@H](C(=O)O)c1ccc(O)cc1`, for which the Potency result in [7], in [9] and in [1] was “inactive” in each case. The outcome in experiment [8], in [2] and in experiment [3] was inactive.

On to `COc1cc2[nH]c(=O)[nH]c(=O)c2cc1OC`, for which the Potency entry in [1] was “inactive”. Moreover, the compound was called inactive in experiment [2] and in experiment [3].

Consider `O=C1NC(=O)[C@@]2(CCOc3ccc(F)cc32)N1`, for which the Potency result in [5] and in experiment [1] was “inactive” throughout. Moreover, the call in experiment [6], in experiment [2] and in experiment [3] was inactive.

Regarding `Oc1ccc(C(O)CNCCCCCCNCC(O)c2ccc(O)c(O)c2)cc1O` (stereo unspecified), in experiment [1], the Potency result is “inactive”. Besides, the compound was classed as inactive in experiment [2] and in [3].

With `NCCNCCNCCNCCN`, the activity change, negative = inhibition is 0.364% [at 9.18 µM] in experiment [1], -9.15% [at 12.6 µM] in experiment [2] and 12% [at 11.5 µM] in experiment [3].
